# Measured values reported in PubChem BioAssay.
# Active and inactive are the calls of the source.
# Key:
# [1] = test system: Plasmodium falciparum Sir2 (PF13_0152, Sir2A); assay: pfSir2 binders on small-molecule microarrays, primary screen, biochemical, small-molecule microarray, 635 nm fluorescence (AID 1098); conditions: small-molecule microarray binding, fluorescence 635 nm; higher = more signal;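 also: score merges spot fluorescence intensity with its signal-to-noise ratio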
# [2] = small-molecule microarray binders of probe aDKK1, primary screen, biochemical, biotinylated probe, 635/667 nm fluorescence (AID 1099); conditions: higher = more signal;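 also: score merges 667nm spot fluorescence with signal to noise across triplicate slides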
# [3] = small-molecule microarray binders of probe aCHRDL2, primary screen, biochemical, biotinylated probe, 635/667 nm fluorescence (AID 1100); conditions: higher = more signal
# [4] = splicing luciferase reporter signal modulators, primary screen, spliceosome inhibition project, cell-based, HEK293, splice +/- reporter (AID 1101); conditions: luminescence, 24 h, higher = more signal, called active from +8 up or from −8 down;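 also: HEK293 cells carrying a splicing-competent luciferase reporter gene; test concentration not given here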
# [5] = target: Fibroblast growth factor 10 (Homo sapiens) (UniProt O15520); assay: FGF10 binders on small-molecule microarrays, primary screen, biochemical, small-molecule microarray, 635 nm fluorescence (AID 1102); conditions: FGF10 binding, fluorescence 635 nm, higher = more signal
# Sequence of Fibroblast growth factor 10 (Homo sapiens) (O15520 whole entry, looked up): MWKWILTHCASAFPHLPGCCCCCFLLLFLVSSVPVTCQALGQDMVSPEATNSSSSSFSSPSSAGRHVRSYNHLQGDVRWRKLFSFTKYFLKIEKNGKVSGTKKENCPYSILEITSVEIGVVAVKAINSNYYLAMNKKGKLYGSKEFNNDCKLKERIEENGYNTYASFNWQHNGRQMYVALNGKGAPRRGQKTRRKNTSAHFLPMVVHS
# [6] = test system: glycogen synthase kinase-3 (GSK3A per assay name; protocol says GSK3B); assay: GSK3 binders on small-molecule microarrays, primary screen, biochemical, small-molecule microarray, 635 nm fluorescence, GSK3A (AID 1103); conditions: small-molecule microarray binding, fluorescence 635 nm; higher = more signal; also: the record names both GSK3A and GSK3B
# [7] = target: Epidermal growth factor receptor (Homo sapiens) (UniProt P00533); assay: EGFR binders on small-molecule microarrays, primary screen, biochemical, small-molecule microarray, 635 nm fluorescence (AID 1104); conditions: EGFR binding, higher = more signal;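 also: score merges 667 nm emission intensity with spot signal to noise over triplicate slides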
# Sequence of Epidermal growth factor receptor (Homo sapiens) (P00533 whole entry, looked up): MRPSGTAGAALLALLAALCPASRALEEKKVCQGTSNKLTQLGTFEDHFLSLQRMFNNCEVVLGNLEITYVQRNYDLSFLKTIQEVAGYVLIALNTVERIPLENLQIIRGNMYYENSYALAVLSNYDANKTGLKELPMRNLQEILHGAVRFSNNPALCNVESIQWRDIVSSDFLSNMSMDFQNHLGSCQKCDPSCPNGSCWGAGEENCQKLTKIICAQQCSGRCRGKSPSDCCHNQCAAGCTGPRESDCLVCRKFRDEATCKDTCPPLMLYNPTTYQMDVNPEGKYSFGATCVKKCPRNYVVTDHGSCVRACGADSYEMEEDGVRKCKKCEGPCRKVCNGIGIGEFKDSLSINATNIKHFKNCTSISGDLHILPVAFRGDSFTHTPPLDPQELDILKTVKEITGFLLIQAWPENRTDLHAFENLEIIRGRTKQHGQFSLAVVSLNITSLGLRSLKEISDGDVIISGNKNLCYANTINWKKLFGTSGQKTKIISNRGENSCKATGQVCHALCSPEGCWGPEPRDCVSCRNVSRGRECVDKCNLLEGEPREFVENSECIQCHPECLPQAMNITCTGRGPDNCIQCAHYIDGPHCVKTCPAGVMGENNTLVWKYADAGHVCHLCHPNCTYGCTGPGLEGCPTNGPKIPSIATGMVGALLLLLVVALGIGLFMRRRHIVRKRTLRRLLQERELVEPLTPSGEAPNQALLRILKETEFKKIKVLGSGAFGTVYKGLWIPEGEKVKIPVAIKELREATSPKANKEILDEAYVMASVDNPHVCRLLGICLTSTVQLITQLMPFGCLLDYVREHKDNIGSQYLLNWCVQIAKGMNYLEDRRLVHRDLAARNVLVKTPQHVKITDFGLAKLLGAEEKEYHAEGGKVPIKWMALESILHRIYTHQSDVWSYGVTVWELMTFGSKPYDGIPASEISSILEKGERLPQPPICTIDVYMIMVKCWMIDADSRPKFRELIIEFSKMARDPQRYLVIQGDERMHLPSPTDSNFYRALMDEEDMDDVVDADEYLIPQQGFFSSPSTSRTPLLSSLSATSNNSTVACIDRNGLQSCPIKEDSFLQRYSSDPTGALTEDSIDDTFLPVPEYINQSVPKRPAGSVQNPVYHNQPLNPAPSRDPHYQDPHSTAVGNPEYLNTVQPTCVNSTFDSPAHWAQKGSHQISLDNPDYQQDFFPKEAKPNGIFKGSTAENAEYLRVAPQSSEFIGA
# [8] = target: Follistatin-related protein 3 (Homo sapiens) (UniProt O95633); assay: FSTL3 binders on small-molecule microarrays, primary screen, biochemical, small-molecule microarray, 635 nm fluorescence (AID 1105); conditions: FSTL3 binding, higher = more signal;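 also: score merges emission near 667 nm and signal to noise per printed spot across three slides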
# Sequence of Follistatin-related protein 3 (Homo sapiens) (O95633 whole entry, looked up): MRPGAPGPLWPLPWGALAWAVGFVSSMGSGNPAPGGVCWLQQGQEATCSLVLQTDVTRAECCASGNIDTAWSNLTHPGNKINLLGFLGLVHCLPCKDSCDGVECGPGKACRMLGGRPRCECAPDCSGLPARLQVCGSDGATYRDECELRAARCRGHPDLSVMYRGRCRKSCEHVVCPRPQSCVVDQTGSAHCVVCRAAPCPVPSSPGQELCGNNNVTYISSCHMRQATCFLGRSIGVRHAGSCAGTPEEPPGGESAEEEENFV
# [9] = target: Dickkopf-related protein 1 (Homo sapiens) (UniProt O94907); assay: DKK1 binders on small-molecule microarrays, primary screen, biochemical, small-molecule microarray, 635 nm fluorescence scan (AID 1106); conditions: DKK1 binding, higher = more signal;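 also: score merges emission near 667 nm with signal to noise over three replicate slides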
# Sequence of Dickkopf-related protein 1 (Homo sapiens) (O94907 whole entry, looked up): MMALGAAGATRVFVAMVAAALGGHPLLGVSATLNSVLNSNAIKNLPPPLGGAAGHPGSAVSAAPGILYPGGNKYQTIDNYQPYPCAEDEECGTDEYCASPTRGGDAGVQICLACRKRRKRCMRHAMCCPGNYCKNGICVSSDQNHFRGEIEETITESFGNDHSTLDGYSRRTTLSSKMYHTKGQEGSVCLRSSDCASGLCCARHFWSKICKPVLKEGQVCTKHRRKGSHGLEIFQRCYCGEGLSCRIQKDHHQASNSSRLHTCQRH
# [10] = test system: Inhibin beta A chain (activin A); assay: INHBA (activin A) binders on microarrays, primary screen, biochemical, small-molecule microarray, 635 nm fluorescence scan (AID 1107); conditions: small-molecule microarray binding, higher = more signal;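 also: mouse activin A protein probed at 4.33 µg/mL on printed slides; score merges bound-protein fluorescence near 667 nm with spot signal-to-noise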
# [11] = test system: Human papillomavirus type 1a protein E7 (residues 44-93); assay: HPV1a E7 fragment binders on microarrays, primary screen, biochemical, small-molecule microarray, residues 44-93, 635 nm fluorescence (AID 1108); conditions: small-molecule microarray binding, fluorescence 635 nm; higher = more signal;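 also: E7 fragment applied at 1 µg/mL in TBST for 1 h at 4 C; score combines spot fluorescence with its signal to noise ratio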
# [12] = modulators of HCV replicon luciferase signal, primary screen, HCV replication inhibitor project, Huh7 cells, luciferase reporter (AID 1109); conditions: 48 h, higher = more signal;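 also: huh7 hepatoma cells harbouring a luciferase neomycin HCV replicon reporter; luciferase luminescence as measure of HCV replicon replication; test concentration not given here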
# [13] = target: Left-right determination factor 2 (Homo sapiens) (UniProt O00292); assay: LEFTY2 binders on small-molecule microarrays, primary screen, biochemical, small-molecule microarray, 635 nm fluorescence scan (AID 1110); conditions: LEFTY2 binding, higher = more signal
# Sequence of Left-right determination factor 2 (Homo sapiens) (O00292 whole entry, looked up): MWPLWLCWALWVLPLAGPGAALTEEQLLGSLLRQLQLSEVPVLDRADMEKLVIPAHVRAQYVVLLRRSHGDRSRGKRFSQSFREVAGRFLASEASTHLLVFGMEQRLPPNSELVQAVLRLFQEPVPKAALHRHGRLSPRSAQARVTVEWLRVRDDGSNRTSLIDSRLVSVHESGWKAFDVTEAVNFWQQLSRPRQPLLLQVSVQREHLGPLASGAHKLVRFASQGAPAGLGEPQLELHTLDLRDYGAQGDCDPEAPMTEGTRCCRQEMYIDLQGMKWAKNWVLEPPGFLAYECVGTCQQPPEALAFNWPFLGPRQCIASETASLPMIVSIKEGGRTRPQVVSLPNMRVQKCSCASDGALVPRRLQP
# [14] = target: Calmodulin-1 (Homo sapiens) (UniProt P0DP23); assay: CALM1 binders on microarrays, EGTA buffer, profiling panel, biochemical, small-molecule microarray, Cy5-labelled CALM1 (AID 1111); conditions: Cy5-CALM1 binding fluorescence, higher = more signal;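 also: labelled calmodulin applied in Tris saline Tween buffer holding calcium plus EGTA and DTT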
# [15] = target: Calmodulin-1 (Homo sapiens) (UniProt P0DP23); assay: calcium-bound CALM1 binders on microarrays, profiling panel, artefact control for SMM control-protein annotation, biochemical, small-molecule microarray, Cy5-labelled CALM1, plus calcium (AID 1112); conditions: Cy5-CALM1 binding fluorescence, higher = more signal;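 also: score merges spot fluorescence with signal to noise from triplicate slides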
# [16] = small-molecule microarray binders of probe aWnt5a, primary screen, biochemical, biotinylated probe, 635/667 nm fluorescence (AID 1113); conditions: higher = more signal;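 also: score merges 667 nm fluorescence intensity with signal-to-noise per printed feature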
# [17] = small-molecule microarray binders of probe aShh, primary screen, biochemical, biotinylated probe, 635/667 nm fluorescence (AID 1114); conditions: higher = more signal;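 also: probe is biotin-labelled aShh protein from a stem cell growth factor screen; measures binding of labelled protein to compounds printed on the slide; score merges feature fluorescence at 667 nm with signal-to-noise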
# [18] = small-molecule microarray binders of probe aNog, primary screen, biochemical, biotinylated probe, 635/667 nm fluorescence (AID 1115); conditions: higher = more signal;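 also: probe is biotinylated aNog protein used at 0.15 µg/mL for 1 h at 4 C; z-score combines 667 nm fluorescence of each spot with its signal to noise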
# [19] = target: Torsin-1A-interacting protein 1 (Homo sapiens) (UniProt Q5JTV8); assay: LAP1 binders from COS7 cell lysate, primary screen, small-molecule microarray, 635/667 nm fluorescence (AID 1116); conditions: COS7-hLAP1 lysate binding, 635 nm fluorescence, higher = more signal
# Sequence of Torsin-1A-interacting protein 1 (Homo sapiens) (Q5JTV8 whole entry, looked up): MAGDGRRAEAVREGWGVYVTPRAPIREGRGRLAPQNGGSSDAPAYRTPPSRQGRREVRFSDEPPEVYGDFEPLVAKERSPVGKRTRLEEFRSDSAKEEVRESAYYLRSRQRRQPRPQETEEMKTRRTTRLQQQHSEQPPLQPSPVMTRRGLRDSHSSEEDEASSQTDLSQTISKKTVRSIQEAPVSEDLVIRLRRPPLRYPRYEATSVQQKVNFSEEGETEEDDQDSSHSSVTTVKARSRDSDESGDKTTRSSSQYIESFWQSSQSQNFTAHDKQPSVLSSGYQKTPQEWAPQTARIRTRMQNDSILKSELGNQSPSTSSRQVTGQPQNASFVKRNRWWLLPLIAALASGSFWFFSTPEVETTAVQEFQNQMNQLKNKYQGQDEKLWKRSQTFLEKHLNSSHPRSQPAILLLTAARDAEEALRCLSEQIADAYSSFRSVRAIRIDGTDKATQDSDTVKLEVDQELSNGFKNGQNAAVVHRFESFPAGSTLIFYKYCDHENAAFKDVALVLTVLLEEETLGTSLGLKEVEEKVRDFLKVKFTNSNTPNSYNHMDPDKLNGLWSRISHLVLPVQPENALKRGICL
# [20] = target: Alpha-bungarotoxin (Bungarus multicinctus) (UniProt P60615); assay: alpha-bungarotoxin binders on microarray, profiling panel, artefact control for SMM control protein annotation, biochemical, small-molecule microarray, Alexa647 label, 635/667 nm fluorescence (AID 1117); conditions: alpha-BTX-A647 binding fluorescence, higher = more signal
# Sequence of Alpha-bungarotoxin (Bungarus multicinctus) (P60615 whole entry, looked up): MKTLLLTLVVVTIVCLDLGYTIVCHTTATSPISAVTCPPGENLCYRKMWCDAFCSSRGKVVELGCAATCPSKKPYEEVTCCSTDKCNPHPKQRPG
SMILES,composite z-score [1],composite z-score [2],composite z-score [3],z-score [4],composite z-score [5],composite z-score [6],composite z-score [7],composite z-score [8],composite z-score [9],composite z-score [10],composite z-score [11],z-score [12],composite z-score [13],composite z-score [14],composite z-score [15],composite z-score [16],composite z-score [17],composite z-score [18],composite z-score [19],composite z-score [20]
COCCCNC(=O)[C@@]1(Cc2ccccc2CN=[N+]=[N-])N=C(c2ccc(OCCCO)cc2)O[C@H]1c1ccccc1N=[N+]=[N-],1.61,1.05,1.28,-1.26 (inactive),1.35,1.22,0.15,0.706,0.0902,0.542,-0.0639,-2.3,0.0652,1.56,1,0.0388,0.291,-0.675,0.785,1.48
C=CC[C@]1(C(=O)N2CCOCC2)N=C(c2ccc(OCCCO)cc2)O[C@H]1c1ccccc1CN=[N+]=[N-],1.55,0.0557,0.948,-0.244 (inactive),1.24,0.0251,-0.124,0.879,-0.121,0.58,1.42,-1.85,0.366,1.84,0.403,0.127,0.398,1.88,1.94,0.948
COCCCNC(=O)[C@@]1(Cc2ccccc2)COC(c2ccc(OCCCO)cc2)=N1,1.7,0.583,1.11,-0.37 (inactive),0.505,0.384,-0.715,-0.776,-0.688,0.065,0.952,-0.409,-1.08,0.525,0.361,0.199,0.289,-0.573,1.03,0.943
COC(=O)[C@@]1(Cc2ccc(OC)cc2)[C@H]2c3cc(C(=O)N(C)C)n(CCF)c3C[C@H]2CN1C(=O)c1ccccc1,1.17,1.23,0.923,-0.674 (inactive),0.601,1.14,0.185,1.03,-0.123,0.854,0.528,-1.83,0.216,2.13,1.02,0.027,0.675,1.82,1.01,1.79
CCC[C@@H]1C[C@@]1(CCC)[C@@H](NC(=O)c1ccco1)c1ccc(Cl)cc1,-0.585,-0.0347,0.762,-3.52 (inactive),0.14,-2.1,-0.414,-0.722,-0.366,0.447,-1.06,-0.49,-0.936,-0.177,0.0344,-0.252,0.254,0.756,-0.678,-0.0776
C[N+](C)(C)CCCCCCNC(=O)[C@@H]1C[C@@H]2C(=O)NCC(=O)N2[C@@H]1c1cccc(OCCO)c1,1.23,-0.253,-0.127,-2.5 (inactive),0.781,0.496,0.144,1.44,1.24,0.728,0.891,1.99,0.695,0.21,-0.359,-0.18,-0.333,-0.0317,0.602,1.96
[N-]=[N+]=NCc1ccccc1[C@H]1OC(c2ccc(OCCCO)cc2)=N[C@@]1(Cc1ccccc1)C(N)=O,1.51,1.19,0.947,-0.312 (inactive),0.923,0.644,-0.43,0.546,-0.952,0.669,1.44,-1.46,-0.709,0.931,0.995,0.283,-0.0576,0.654,1.76,2.54
C=CC[C@@]1(C(=O)NCCN2CCOCC2)N=C(c2ccc(OCCCO)cc2)O[C@@H]1c1ccccc1,1.28,0.449,0.853,-0.161 (inactive),1.5,1.29,0.802,1.22,0.785,0.726,1.46,-1.34,0.902,-0.0984,-0.0501,0.0873,-0.0093,1,1.06,0.991
CCOC(=O)C1=CC[C@@H](c2ccccc2)N(S(=O)(=O)c2ccc(C)cc2)[C@H]1C=C(C)C,0.625,0.367,0.688,-0.925 (inactive),1.02,0.604,1.01,1.38,0.226,1.11,1.45,-2.21,0.407,0.808,-0.0374,0.055,0.199,1.06,0.647,0.162
CC(C)c1ccc(NN2C(C(O)c3ccccn3)C=CC3C(=O)N(c4ccccc4)C(=O)C32)cc1 (stereo not given),1.52,0.753,0.105,-0.684 (inactive),1.53,1.31,0.69,1.33,0.454,-0.75,1.51,-0.112,0.581,1.11,0.214,0.145,0.04,1.7,1.34,0.964
O=C1N(Cc2ccccc2)c2ccccc2[C@H]2OC(c3ccc(OCCCO)cc3)=N[C@@]12CCS(=O)(=O)c1ccccc1,0.703,-0.0921,0.584,0.212 (inactive),1.06,1.31,0.385,1.23,0.379,0.808,1.46,-2.22,0.479,1.76,-0.465,0.0317,0.435,0.347,0.557,0.977
